# Out of some 13,000 compounds screened, about 3,200 (25%) showed an effect of 50% or more. The list shows a part of the results.
# System: P. falciparum stage V gametocytes
# Design: BacTiter-Glo ATP luminescence viability of purified stage V gametocytes in 384-well plates, per cent inhibition versus DMSO
# Details: 48 h, 5 µM; inhibitor
row,Structure (SMILES),% Inhibition [%]
1,COc1ccc2[nH]cc(C3CC4CCC(C3)N4CCC3CCN(C(=O)/C=C/c4ccc(Cl)c(Cl)c4)CC3)c2c1 (stereo not drawn) [TCMDC-139670],106
2,COc1cc(NCC(O)CNc2cc(Cl)nc3ccccc23)nc2ccccc12 (stereo not shown) [TCMDC-139359],31.96
3,COc1cccc(CN2CCCN(Cc3cccc(NC(=O)c4cc5ccccc5s4)c3)CC2)c1 [TCMDC-141874],-57.17
4,CCN(CC)CCCSc1ccc(-c2ccc(SCCCN(CC)CC)cc2)cc1 [TCMDC-131824],99.62
5,COc1cccc(NC(=O)Nc2cc(C)nc3ccccc23)c1 [TCMDC-138950],-4.503
6,CC(=O)Nc1ccc(C(=O)NC2CCN(c3ccnc4cc(Cl)ccc34)CC2)cc1 [TCMDC-133572],1.937
7,Cc1cc(N)ncc1-c1ccc(NC(=O)Nc2cc(C(F)(F)F)ccc2F)cc1 [TCMDC-133438],25.29
8,COc1cc(NC(=O)N2CCc3ccc(OCCN4CCCCC4)cc32)cc(C(F)(F)F)c1 [TCMDC-140249],14.65
9,O=C(NC(CCCN1CCC2(CC1)OCc1ccccc12)c1ccc(Cl)c(Cl)c1)c1cc(C(F)(F)F)cc(C(F)(F)F)c1 (stereo not drawn) [TCMDC-141897],69.2
10,Cc1cc(C(=O)NC2CCN(CC3(c4ccccc4)CCCCC3)CC2)on1 [TCMDC-124832],67.12
11,Cc1cccc2[nH]c(-c3ccc(-c4ccc(NC(=O)CN5CCN(C)CC5)cc4)cc3)nc12 [TCMDC-136975],64.7
12,COc1ccc(C(F)(F)F)cc1N1CCN(CCCCNC(=O)c2ccc(NC(=O)c3ccc(Cl)cc3)cc2)CC1 [TCMDC-138258],-21.85
13,CSc1sc(NC(=O)Nc2cccc(C(F)(F)F)c2)cc1C#N [TCMDC-123772],-46.48
14,CC(C)(O)CC(C)(C)c1cc(Cl)ccc1O [TCMDC-131708],-16.74
15,Cc1cccc2[nH]c(-c3cccc(-c4cccc(NC(=O)Nc5ccc(F)c(F)c5F)c4)c3)nc12 [TCMDC-133227],-33.06
16,Cc1ccc(Oc2c(-c3ccccc3CN3CCCC3CN(C)C)cnn(C)c2=O)cn1 (stereo not shown) [TCMDC-135100],-4.022
17,O=S(=O)(Nc1cccc(CCN2CCC(N3CCCCC3)CC2)c1)c1ccc2c(c1)OCCO2 [TCMDC-134067],55.86
18,CCCN(c1ccc(O)c(CN2CCCCC2)c1)c1ccc([N+](=O)[O-])cn1 [TCMDC-137486],15.96
19,O=C(/C=C/c1ccc(Cl)c(Cl)c1)NCCCCCN1CCC(NC(=O)c2ccc(F)cc2F)CC1 [TCMDC-135842],-11.69
20,Cc1c(Cl)cccc1NC(=S)NN=Cc1ccccn1 [TCMDC-125487],106.6
21,COc1cc(Cc2cnc(N)nc2N)cc(OC)c1OCCCCCN1C(=O)c2ccccc2C1=O [TCMDC-138036],16.13
22,Cc1cccc(-c2c(C)nc(N)nc2N)c1 [TCMDC-138072],4.683

row,Structure (SMILES),% Inhibition [%]
1,COc1ccc(CC2(c3ccc(F)cc3)N=C(N)N(CCCc3ccc4c(c3)OCO4)C2=O)cc1 (stereo not shown) [TCMDC-136540],-15.69
2,Cc1cccc2nc(-c3ccc(-c4cccc(CN5CCC(C(N)=O)CC5)c4)s3)[nH]c12.O=C(O)C(F)(F)F [TCMDC-132690],-2.69
3,Cc1ccc(F)cc1S(=O)(=O)Nc1cccc(CCN2CCC(N3CCCCC3)CC2)c1 [TCMDC-134068],67.59
4,CCCCN=C(N)c1ccc(OCCCCCOc2ccc(C(N)=NCCCC)cc2)cc1 [TCMDC-137617],33.37
5,CS(=O)(=O)CCNCc1ccc(-c2ccc3c(Nc4ccc(Oc5ccccn5)cc4)ccnc3c2)o1 [TCMDC-138444],5.347
6,CCCCCCN1CCC(NCc2cccc(C#N)c2)CC1 [TCMDC-141670],-17.05
7,O=C(O)C(F)(F)F.O=C1CCCN1CCCNCc1cccc(-c2cccc(-c3nc4cc(C(F)(F)F)ccc4[nH]3)c2)c1 [TCMDC-132754],-20.15
8,O=C(Nc1ccc(Br)cc1)c1cc(Br)ccc1NS(=O)(=O)c1ccc(C(F)(F)F)cc1 [TCMDC-139752],29.13
9,Cc1ccc2c(NN=Cc3cccc(Cl)c3)cc(C)nc2c1 [TCMDC-142064],91.21
10,Cc1cc(C)c(NC(=O)NC2CCN(CCCCCNC(=O)/C=C/c3ccc(Cl)c(Cl)c3)CC2)c(C)c1 [TCMDC-135717],-32.07
11,CC(C)(C)NCc1cc(Nc2ccnc3cc(Cl)ccc23)ccc1F [TCMDC-135909],-17.74
12,CCc1nn2c(Nc3ccncc3)cc(C)nc2c1-c1ccccc1 [TCMDC-124917],106.8
13,CC1(C)CCCC(=Cc2ccc(Br)cc2)C1(O)Cn1ccnc1 (stereo not drawn) [TCMDC-125214],19.91
14,Nc1c2c(nc3ccc(NC(=O)CCCCCCc4ccccc4)cc13)CCCC2 [TCMDC-139056],74.85
15,C[C@@H](CC1CCCCC1)OC(=O)N(C)[C@@H]1CCN(C#N)C1 [TCMDC-138502],39.73
16,O=[N+]([O-])c1cccc(S(=O)(=O)N2CCN(CC(O)COc3ccc(-c4ccccc4)cc3)CC2)c1 (stereo not shown) [TCMDC-125015],-58.05
17,Cc1ccc(NC(=O)c2ccnc(N3CCN(c4ccncc4)CC3)c2)cc1F [TCMDC-135102],18.96
18,O=C(Nc1cccc(-c2cccc(-c3nc4ccccc4[nH]3)c2)c1)Nc1ccc(Cl)c(Cl)c1 [TCMDC-133276],-27.25
19,Nc1nc(N)c2c(ccc3c2ccn3CCCC2CCCNC2)n1 (stereo not shown) [TCMDC-138618],26.76
20,CN1CCN(Cc2ccc(-c3ccc4c(Nc5ccc(Cl)cc5F)ccnc4c3)o2)CC1 [TCMDC-138395],-22.3
21,Cc1noc(C)c1-c1ccc2c(Nc3ccccc3C(C)(C)C)c(C(=O)NCc3ccc4c(c3)OCO4)cnc2c1.Cl [TCMDC-136353],56.26

# Source: article PMC4552634, “A New Set of Chemical Starting Points with Plasmodium falciparum Transmission-Blocking Potential for Antimalarial Drug Discovery” (PLoS ONE, 2015)
